# Records with an inconclusive call do not appear. Activity calls are given as the source filed them. How the source made its calls, unless noted: active means hit-call score of the fitted dose curve at least 0.9, where 1 is the maximum; inconclusive means response in the unintended direction; inactive means score below 0.9.
# What was measured:
# [1] = molecular target: Cellular tumor antigen p53 (Homo sapiens) (UniProt P04637); assay: TOX21_p53_BLA_p5_ratio: Tox21 HCT-116 p53 Agonism Beta-lactamase Assay, Ratio, Phase 5 (AID 2283599)
# Summary of the method: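 Beta-lactamase reporter ratio (blue 460 nm over green 530 nm, 405 nm excitation) after 2 h CCF4-AM loading, in HCT-116 cells exposed 16 h at 37 C to compounds pinned at 217-fold dilution. Increases relative to DMSO baseline scored.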
# [2] = TOX21_p53_BLA_p5_viability: Viability Assessment in the Tox21 HCT-116 p53 Agonism Beta-lactamase Assay, Phase 5 (AID 2283600)
# Summary of the method: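 Luciferase-coupled ATP quantitation of cells treated for 16 h (37C, 5% CO2) with test chemicals delivered in DMSO via a 217-fold dilution; 4000 cells/well; reagent incubated 30 min at room temperature before luminescence reading.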
# PGR (gene 5241) [3] = molecular target: PGR (gene 5241) (UniProt P06401); assay: TOX21_PR_BLA_Followup_Antagonist_ratio: Tox21 HEK293 Progesterone Receptor (PR) Antagonism Beta-lactamase Follow-Up Assay, Ratio (AID 2283934);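 further: PR-UAS-bla HEK293T cells stimulated with 1 nM R5020 agonist for 16 hr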
# Summary of the method: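 Readout is the blue/green (ch2/ch1) substrate cleavage ratio after 2 hours at room temperature, following 16 hr co-treatment of PR-bla HEK293T cells with compound and 1nM promegestone. Multiplexed CellTiter-Glo viability flags cytotoxicity; DMSO baseline.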
# [4] = TOX21_PR_BLA_Followup_Agonist_viability: Viability Assessment in the Tox21 HEK293 Progesterone Receptor (PR) Agonism Beta-lactamase Follow-Up Assay (AID 2283935);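 further: signal loss means lower viability so actives are cytotoxic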
# Summary of the method: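 Run multiplexed with the beta-lactamase FRET read, this endpoint measures ATP by CellTiter-Glo luminescence (30 min, room temperature). PR-UAS-bla HEK293T cells received compound 6 hr after plating and were then incubated 16 hr at 37C in 2% stripped serum.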
# [5] = TOX21_PR_BLA_Followup_Antagonist_viability: Viability Assessment in the Tox21 HEK293 Progesterone Receptor (PR) Antagonism Beta-lactamase Follow-Up Assay (AID 2283936);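 further: cells exposed to compound with R5020 agonist for 16 h; hits lower the luminescence signal meaning cytotoxicity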
# Summary of the method: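 PR-UAS-bla HEK293T cells in medium with 2% charcoal-stripped FBS were treated with compounds plus R5020 for 16 hr at 37C. After the beta-lactamase read, CellTiter-Glo was added to the same wells and luminescence read after 30 min at room temperature.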
# PGR (gene 5241) [6] = molecular target: PGR (gene 5241) (UniProt P06401); assay: TOX21_PR_LUC_Followup_Antagonist: Tox21 HEK293 Progesterone Receptor (PR) Antagonism Luciferase Follow-Up Assay (AID 2283938);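 further: curve fitted upward as signal gain over DMSO baseline despite antagonist label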
# Summary of the method: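 HEK293-PR-A-luc cells were precultured 5 days in medium with 10% charcoal-stripped FBS, seeded 3,000/well, then exposed to compounds in DMSO for 16 h at 37C. Luciferase was read by ONE-Glo luminescence after 30 min at room temperature.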
# PGR (gene 5241) [7] = molecular target: PGR (gene 5241) (UniProt P06401); assay: TOX21_PR_BLA_Followup_Agonist_ratio: Tox21 HEK293 Progesterone Receptor (PR) Agonism Beta-lactamase Follow-Up Assay, Ratio (AID 2283933)
# Summary of the method: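 Beta-lactamase reporter readout: ratio of cleaved (ch2) to uncleaved (ch1) substrate after 2 h room-temperature loading, following 16 h compound exposure at 37C. Cells were PR-UAS-bla HEK293T in 2% charcoal-stripped FBS medium. Viability was multiplexed by CellTiter-Glo.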
# PGR (gene 5241) [8] = molecular target: PGR (gene 5241) (UniProt P06401); assay: TOX21_PR_LUC_Followup_Agonist: Tox21 HEK293 Progesterone Receptor (PR) Agonism Luciferase Follow-Up Assay (AID 2283937; active means hit-call score of the fitted dose curve at least 0.9, where 1 is the maximum; inactive means score below 0.9)
# Summary of the method: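 Agonism scored as luciferase induction over DMSO, read by ONE-Glo after 30 min at RT. Compounds were incubated 16 h at 37C on HEK293-PR-A-luc cells (3,000/well, pre-plated 5 h) previously grown 5 days in charcoal-stripped serum.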
# [9] = TOX21_PR_LUC_Followup_Agonist_viability: Viability Assessment in the Tox21 HEK293 Progesterone Receptor (PR) Agonism Luciferase Follow-Up Assay (AID 2283941);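 further: loss of signal means cytotoxicity so actives lower viability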
# Summary of the method: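 Cytotoxicity counter-readout in the PR-A luciferase reporter line HEK293, with 16 h compound exposure at 37C after cells were cultured in charcoal-stripped serum. Cellular ATP quantified by CellTiter-Glo luminescence.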
# Chain of Cellular tumor antigen p53 (Homo sapiens) (P04637 whole entry, looked up): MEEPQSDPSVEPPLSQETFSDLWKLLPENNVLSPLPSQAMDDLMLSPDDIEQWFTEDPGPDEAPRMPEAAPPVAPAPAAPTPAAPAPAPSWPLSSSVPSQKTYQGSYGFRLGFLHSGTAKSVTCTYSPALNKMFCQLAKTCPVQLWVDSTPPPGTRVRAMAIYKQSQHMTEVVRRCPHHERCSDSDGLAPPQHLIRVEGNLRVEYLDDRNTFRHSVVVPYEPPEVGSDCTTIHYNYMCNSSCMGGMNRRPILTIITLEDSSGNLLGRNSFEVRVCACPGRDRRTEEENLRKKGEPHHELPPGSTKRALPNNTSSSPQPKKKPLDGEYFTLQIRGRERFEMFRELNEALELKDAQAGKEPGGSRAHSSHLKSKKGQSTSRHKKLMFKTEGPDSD
# Chain of PGR (gene 5241) (P06401 whole entry, looked up): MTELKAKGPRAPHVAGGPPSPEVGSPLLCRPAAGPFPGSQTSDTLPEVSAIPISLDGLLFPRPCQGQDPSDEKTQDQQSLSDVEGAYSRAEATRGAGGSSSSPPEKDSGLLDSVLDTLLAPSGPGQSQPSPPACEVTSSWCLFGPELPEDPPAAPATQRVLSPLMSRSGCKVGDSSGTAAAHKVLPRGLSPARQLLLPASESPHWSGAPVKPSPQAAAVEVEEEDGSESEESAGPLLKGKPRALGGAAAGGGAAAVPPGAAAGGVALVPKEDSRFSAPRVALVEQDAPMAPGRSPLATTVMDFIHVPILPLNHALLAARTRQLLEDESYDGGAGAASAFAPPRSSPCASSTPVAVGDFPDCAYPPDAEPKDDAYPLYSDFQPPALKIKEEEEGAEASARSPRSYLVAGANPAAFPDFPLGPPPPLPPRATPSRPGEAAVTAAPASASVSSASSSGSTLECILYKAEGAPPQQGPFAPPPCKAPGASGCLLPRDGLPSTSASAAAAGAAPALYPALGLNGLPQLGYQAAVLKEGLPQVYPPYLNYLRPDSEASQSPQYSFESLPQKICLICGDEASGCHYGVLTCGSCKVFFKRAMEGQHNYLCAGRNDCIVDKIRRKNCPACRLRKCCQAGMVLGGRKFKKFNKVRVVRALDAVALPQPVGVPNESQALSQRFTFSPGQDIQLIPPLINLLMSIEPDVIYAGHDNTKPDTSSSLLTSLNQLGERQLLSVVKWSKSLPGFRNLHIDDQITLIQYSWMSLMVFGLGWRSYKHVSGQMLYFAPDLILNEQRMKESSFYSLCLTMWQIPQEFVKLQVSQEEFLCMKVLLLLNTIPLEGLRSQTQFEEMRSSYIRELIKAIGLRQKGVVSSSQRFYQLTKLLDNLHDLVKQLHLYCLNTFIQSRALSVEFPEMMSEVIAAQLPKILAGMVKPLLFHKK
smiles,measurement,setting,value
CC1(C)S[C@@H]2[C@H](N)C(=O)N2[C@H]1C(=O)O,outcome,[1],inactive
same,outcome,[2],inactive
NC(=O)OCCCc1ccccc1,outcome,[1],inactive
same,outcome,[2],inactive
Nc1cc(Cl)ccc1O,AC50,[1],62.6 µM (active)
same,outcome,[2],inactive
CN(C)CCc1c[nH]c2ccc(O)cc12,outcome,[1],inactive
S=C=NCc1ccccc1,outcome,[1],inactive
same,outcome,[2],inactive
NCCc1ccc(O)cc1,outcome,[1],inactive
ClC(Cl)C(Cl)Cl,outcome,[1],inactive
O=C1Nc2ccc(Cl)cc2C(c2ccccc2Cl)=NC1O (stereo not drawn),outcome,[2],inactive
CC1COC2(c3ccccc3Cl)c3cc(Cl)ccc3NC(=O)CN12 (stereo not drawn),outcome,PGR (gene 5241) [3],inactive
same,outcome,[4],inactive
same,outcome,[5],inactive
same,outcome,PGR (gene 5241) [6],inactive
CCC(=O)O[C@@H]1C=C2CCC3C(CCC4(C)C3CC[C@@H]4OC(=O)CC)C2CC1 (stereo partly drawn),AC50,PGR (gene 5241) [7],4.48 µM (active)
same,outcome,PGR (gene 5241) [3],inactive
same,outcome,[4],inactive
same,AC50,PGR (gene 5241) [8],0.165 µM (active)
same,outcome,PGR (gene 5241) [6],inactive
same,outcome,[9],inactive
Nc1ccc(Cl)cc1C(=O)c1ccccc1F,outcome,PGR (gene 5241) [7],inactive
same,AC50,PGR (gene 5241) [3],17.3 µM (active)
same,outcome,[4],inactive
same,outcome,[5],inactive
same,outcome,PGR (gene 5241) [8],inactive
same,outcome,PGR (gene 5241) [6],inactive
same,outcome,[9],inactive
CCN(Cc1ccc(Cl)nc1)/C(=C/[N+](=O)[O-])NC,outcome,[1],inactive
O=C(CBr)Nc1ccc(Cl)cc1C(=O)c1ccccc1F,outcome,PGR (gene 5241) [7],inactive
same,outcome,PGR (gene 5241) [3],inactive
same,outcome,[4],inactive
same,outcome,[5],inactive
same,outcome,PGR (gene 5241) [8],inactive
same,outcome,PGR (gene 5241) [6],inactive
same,outcome,[9],inactive
NC(=O)c1cc([N+](=O)[O-])cc([N+](=O)[O-])c1,outcome,[2],inactive
C[C@]12CC[C@H]3[C@@H](CCC4=CC(=O)CC[C@@H]43)[C@@H]1CC[C@@H]2OC(=O)CCc1ccco1,AC50,PGR (gene 5241) [7],2.16 µM (active)
same,outcome,PGR (gene 5241) [3],inactive
same,outcome,[4],inactive
same,outcome,[5],inactive
same,AC50,PGR (gene 5241) [8],0.0275 µM (active)
same,outcome,PGR (gene 5241) [6],inactive
CCCCCCCCCC(=O)O[C@H]1CC[C@H]2[C@@H]3CCC4=CC(=O)CC[C@]4(C)[C@H]3CC[C@]12C,outcome,[1],inactive
C[C@]12Cc3cn[nH]c3C[C@@H]1CC[C@@H]1[C@@H]2CC[C@@]2(C)[C@H]1CC[C@]2(C)O,AC50,PGR (gene 5241) [7],6.44 µM (active)
same,outcome,PGR (gene 5241) [3],inactive
same,outcome,[4],inactive
same,outcome,[5],inactive
same,AC50,PGR (gene 5241) [8],3.48 µM (active)
same,outcome,PGR (gene 5241) [6],inactive
same,outcome,[9],inactive
C[C@]12CC[C@H]3[C@@H](CCC4=CC(=O)CC[C@@H]43)[C@@H]1CC[C@@H]2OC(=O)CCC1CCCCC1,AC50,PGR (gene 5241) [7],2.39 µM (active)
same,outcome,PGR (gene 5241) [3],inactive
same,outcome,[4],inactive
same,outcome,[5],inactive
same,AC50,PGR (gene 5241) [8],0.0731 µM (active)
same,outcome,PGR (gene 5241) [6],inactive
same,outcome,[9],inactive
CN(CCO)CCO,outcome,[2],inactive
CCCN1CCC[C@@H]2Cc3[nH]ncc3C[C@H]21,outcome,[2],inactive
FC(Cl)(Cl)Cl,outcome,[2],inactive
O=c1[nH]c2ccccc2n1CCCN1CCC(n2c(=O)[nH]c3cc(Cl)ccc32)CC1,outcome,[2],inactive
O=C1CN=C(c2ccccc2)c2cc(Cl)ccc2N1CC1CC1,AC50,PGR (gene 5241) [3],23 µM (active)
same,outcome,[4],inactive
same,outcome,[5],inactive
same,outcome,PGR (gene 5241) [6],inactive
same,outcome,[9],inactive

# — PubChem BioAssay (EPA / NIEHS)
